Rows were chosen to be rich in hits. Some 14% of all compounds tested hit in one or more screens of this group.
USP28 inh: inhibitors of human USP28 deubiquitinase | Q96RU2 | purified USP28, Ub-rhodamine cleavage fluorescence, 30 min | inhibition, % at 25 µM | 47,000 tested, 3% active
USP17 block: inhibitors of human USP17 deubiquitinase | purified USP17, Ub-rhodamine cleavage fluorescence, 3 h | inhibition, % at 50 µM | 47,000 tested, 6.5% active
USP8 inh: inhibitors of human USP8 deubiquitinase; purified USP8, Ub-rhodamine cleavage fluorescence, 30 min; P40818; 47,000 tested, 4.2% active; AID 1645853; inhibition, % at 20 µM
USP10 block: blocks human USP10 ubiquitin-rhodamine cleavage. Q14694. purified USP10, Ub-rhodamine fluorescence, 60 min. inhibition, % at 20 µM. 47,000 tested, 1.1% active. AID 1645856
USP30 inh: inhibitors of human USP30 deubiquitinase. purified USP30, Ub-rhodamine cleavage fluorescence. Q70CQ3. inhibition, % at 25 µM. 47,000 tested, 5.3% active. AID 1645860
Each line names hits and unclear results; the compound was inactive in the other large screens. Cut-off read from the data, not from the text of the source: active = inhibition above about 30%; inactive = the rest.

O=C(CSc1nnc(NC(=O)c2ccc([N+](=O)[O-])cc2)s1)Nc1ccc(Br)cc1	USP30 inh 33
COc1ccc(CN[C@H]2[C@H](O)[C@H](O)C[C@@H]2c2cncnc2)cn1	USP8 inh 35
Clc1ccc(-c2cnc(N3CCOCC3)nc2)cc1	USP30 inh 44
COc1ccc(C(=O)Nc2ccccc2C(=O)NC(Cc2ccc(O)cc2)C(=O)NNC(=O)c2ccccc2Cl)cc1 (centres undefined)	USP28 inh 75, USP17 block 82, USP8 inh 59, USP10 block 62, USP30 inh 69
CNc1nccnc1C1CN(C(=O)c2ccc(OC(C)C)cc2)CCO1 (centres undefined)	none
Cc1cc(C)c2cc(CN(C(=O)Nc3ccc(F)cc3)C3CCCC3)c(=O)[nH]c2c1	none
Cc1nc(-c2cccc(S(=O)(=O)NC3CCCc4ccccc43)c2)no1 (centres undefined)	USP8 inh 47
Cc1cc(C)nc(SCCn2c(N3CCC(Cc4ccccc4)CC3)nc3c2c(=O)n(C)c(=O)n3C)n1	USP17 block 41, USP30 inh 56
COc1c(C)cnc2c1c(=O)n(CC(=O)NCc1ccc3c(c1)OCO3)c(=O)n2C	USP30 inh 36
COc1cccc(-c2cn3c(-c4ccccc4)c(-c4ccccc4)nc3n2-c2cccc(Cl)c2)c1	USP8 inh 81.2
Cc1ccc(-c2ccc(N3CCCCC3)nn2)cc1S(=O)(=O)N1CCOCC1	none (no result: USP17 block)
COc1cc(C)c2c(=O)c3c(oc2c1)C(=O)c1c(O)c(OC)cc(O)c1C3=O	USP28 inh 35, USP17 block 71
C[C@H]1C(=O)c2c(O)cc(O)cc2O[C@@H]1c1ccc(O)cc1	none
CC(C)c1cccc(NC(=O)c2nc(N3CCSCC3)c3cnn(C)c3n2)c1	none
Cc1ccccc1C(=O)NCCn1cc(SCC(=O)Nc2ccc3c(c2)OCCO3)c2ccccc21	USP28 inh 57, USP30 inh 89
Cc1ccc(N2CCCS2(=O)=O)cc1NC(=O)COc1ccccc1F	USP30 inh 34
COc1ccnc2c1c(=O)n(CC(=O)NCc1ccccc1Cl)c(=O)n2C	USP30 inh 42
COc1cccc(NC(=O)COc2cccc(-n3cnnn3)c2)c1	none
O=C(N[C@@H]1C[C@@H](Oc2cccc(F)c2)[C@H](O)[C@H]1N1CCOCC1)c1cnco1	none
CC(C)Cn1c(CN2CCOCC2)nnc1SCC(=O)c1ccc(F)cc1	none
O=C(CCc1nnc2n(Cc3ccc(Cl)cc3)c(=O)c3ccccc3n12)NC1CCN(Cc2ccccc2)CC1	none
CCOc1ccccc1N(C(=O)CCCC(=O)Nc1ccccn1)C(C(=O)NC1CCCC1)c1ccc(F)cc1 (centres undefined)	none
CCCCOc1ccc2c(C)c(CC(=O)O)c(=O)oc2c1C	none
Cc1ccc(CS(=O)(=O)c2cn(CC(=O)NCCc3ccccc3)c3ccccc23)cc1	none
Cc1nc(-c2ccnn2C)cc(C2CCCN(S(C)(=O)=O)C2)n1 (centres undefined)	none
O=c1oc2c3c(c(Cl)cc2c2c1CCCC2)OCN(Cc1ccccc1)C3	USP17 block 44, USP8 inh 82
CCOc1cccc2c1OC(C)(C)[C@H]1CC3(CCN(C(=O)c4ccc(NC(C)=O)nc4)CC3)CO[C@H]21	none
O=C(Nc1cccc(S(=O)(=O)N2CCCC2)c1)c1ccc2c(=O)n3c(nc2c1)CCCCC3	USP28 inh 62
Cn1c(-c2c(N)n(Cc3ccc(Cl)cc3)c3nc4ccccc4nc23)nc2ccccc21	USP8 inh 57
Cc1ccnc(NC(=O)c2ccn(COc3ccccc3Cl)n2)c1	USP30 inh 32
O=C(Cn1c(C(F)(F)F)nc2cc3c(cc21)OCCO3)NCC1CCCO1 (centres undefined)	none
CNC(=O)c1cc2c(=O)n3cccc(C)c3nc2n1Cc1ccccc1	USP17 block 80
O=C(NCc1csc(-c2ccccc2)n1)c1cc(F)cc2c1OCOC2	USP17 block 33
COc1ccc2c(c1)c1ncn(CCC3=CCCCC3)c(=O)c1n2C	USP28 inh 47, USP30 inh 31
Nc1ncnc2sc(Nc3ccc([N+](=O)[O-])cc3)nc12	USP28 inh 33, USP17 block 34, USP8 inh 50, USP30 inh 39
CCOc1cc(=O)c(C(=O)N2CCC3(CC2)OCCO3)nn1-c1ccc(C)cc1	none
CC1(C)Cc2nc3sc4c(=O)n(CC(=O)NCc5ccccc5)cnc4c3cc2CO1	USP17 block 54
COc1ccc(-c2noc([C@@H]3C[C@H](NC(=O)c4ccccc4)CN3C)n2)cc1	none
COc1ccc(CC(=O)OCC(=O)N2c3ccccc3CC2C)cc1 (centres undefined)	none
Cc1nc(SCC(=O)Nc2cccc(Cl)c2)c2sc3nc4c(cc3c2n1)COC(C)(C)C4	USP17 block 34, USP30 inh 32
CC(C)Cc1nc2sc3c(NCCN4CCOCC4)ncnc3c2c2c1CCC2	USP28 inh 82
CCCn1nc(-c2ccccc2)c2nc3ccccc3nc21	none
Cc1ccc(NC(=O)c2cnn3c2NC(C(=O)O)=CC3/C=C/c2ccccc2)cc1 (centres undefined)	USP8 inh 34.3
Cc1ncc(C(=O)NC2CC2)c(=O)n1CC(=O)Nc1cc(F)ccc1F	none
Cc1ccccc1Cn1cc(SCC(=O)Nc2ccc(F)cc2)c2ccccc21	none
Cc1c(C#N)c2ccccc2n1CC(=O)NCc1ccc2c(c1)OCO2	USP28 inh 32, USP17 block 40, USP8 inh 60
O=C(CCCc1c[nH]c2ccccc12)N1CCN(S(=O)(=O)c2ccc(F)cc2)CC1	USP30 inh 41
Cc1sc(-c2ccccn2)nc1OC(=O)c1cccc(Cl)c1Cl	USP17 block 77, USP30 inh 82
CCCOc1cccc(C(=O)Nc2ccc(-n3cnnn3)cc2)c1	USP28 inh 47, USP17 block 51, USP8 inh 48, USP30 inh 83
O=C(NC1CCCCC1)C(c1ccccc1)N(C(=O)c1cccs1)c1ccc2c(c1)OCO2 (centres undefined)	none
COc1ccc(OC)c(NC(=O)c2cc3c(CO)cnc(C)c3oc2=O)c1	USP17 block 33, USP30 inh 44
Cc1ccccc1NC(=O)c1c(O)c2cnn(Cc3ccccc3)c2[nH]c1=O	USP17 block 35, USP8 inh 83
O=C(CSc1nc(C(F)(F)F)cc(=O)[nH]1)NCc1ccccc1	none
O=C(Nc1cccnc1N1CCOCC1)C1CC1	none
C[C@H](NC(=O)c1sc2ccccc2c1Cl)c1nnc2ccccn12	none
CCN1C(=O)c2cccnc2Sc2cc(NC(=O)CCc3ccccc3OC)ccc21	none
COc1ccc(-c2noc(C(=O)NC3CC(C)(C)NC(C)(C)C3)n2)cc1OC	none
COc1cccc(-c2noc(C3CCCN3C(=O)Nc3ccccc3C)n2)c1 (centres undefined)	none
CCOC(=O)C1CCN(C(c2cccc(F)c2)c2sc3ncnn3c2O)CC1 (centres undefined)	none
